Sfp inh = qHTS Assay for Inhibitors of Bacillus subtilis Sfp phosphopantetheinyl transferase (PPTase). Potency, µM, hits mostly inhibitors. 4'-phosphopantetheinyl transferase ffp (Bacillus subtilis), Q9F4F7. AID 1490, 2009. hit rate 3.5% among 310,000. Biochemical Sfp PPTase activity, qHTS;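 further: the enzyme is Sfp with the accession as filed and its product quenches rhodamine fluorescence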
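Buffer: 50 mM Hepes-Na pH 7.6, 10 mM MgCl2, 0.01% Nonidet P-40, 0.01% BSA. Enzyme 15 nM, pre-exposed to compound 15 min; substrates then added and fluorescence change tracked over 30 min.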
TrxR1 substrate = qHTS Assay for Substrates of Mammalian Selenoprotein Thioredoxin Reductase 1 (TrxR1): qHTS; Potency, µM (doses to about 114 µM); Thioredoxin reductase 1, cytoplasmic (Rattus norvegicus), O89049; hit rate 0.01% among 390,000; purified TrxR1 substrate turnover, NADPH consumption readout; AID 588456, 2011; further: nearly all actives have a fitted effect of over 50% in size
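Rat TrxR1, dispensed at 90 nM, was prereduced with 400 uM NADPH (final) for 5 min at ~22 deg C, then incubated with compound 15 min before 400 uM selenite. A first-read NADPH fluorescence drop versus no-compound background flagged substrates.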
TrxR1 inh = qHTS Assay for Inhibitors of Mammalian Selenoprotein Thioredoxin Reductase 1 (TrxR1): qHTS; recombinant rTrxR1, NADPH fluorescence consumption, selenite substrate; Potency, µM (doses to about 114 µM), actives largely listed as inhibitors; hit rate 1% among 390,000; further: nearly all actives have a fitted effect of over 65% in size
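Rat TrxR1 (90 nM in the dispensed reagent) was pre-reduced with 400 uM NADPH for 5 min at room temperature, then incubated with compound for 15 min. After 400 uM selenite was added, NADPH fluorescence (Ex 340/Em 450 nm) was followed for 8 min.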
IDH1 R132H inh = qHTS for Inhibitors of mutant isocitrate dehydrogenase 1 (IDH1): qHTS | Isocitrate dehydrogenase [NADP] cytoplasmic (Homo sapiens), O75874 | IDH1-R132H enzyme, NADPH consumption, diaphorase/resazurin fluorescence | Potency, µM (titrated, usually from 76.6 µM), most hits filed as inhibitors | hit rate 0.093% among 390,000; further: nearly all actives have a fitted effect of over 65% in size
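IDH1-R132H (0.5 ug/mL) preincubated 30 min with compound, then NADPH (0.016 mM) and alpha-KG (2 mM) added; 80 min at RT, pH 7.5. Remaining NADPH coupled via diaphorase/resazurin to fluorescence (540/590 nm); concentration-response curves normalized to no-enzyme control.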
PLK1 PBD inh = qHTS for Inhibitors of PLK1-PDB (polo-like kinase 1 - polo-box domain): Primary Screen. Serine/threonine-protein kinase PLK1 (Homo sapiens), P53350. Plk1 PBD binding of FITC phosphopeptide, fluorescence polarization. Potency, µM, most hits filed as inhibitors. hit rate 2.8% among 360,000. AID 720504, 2013; further: series mostly up to about 57 µM; nearly all actives have a fitted effect of over 65% in size
Target sequence (P53350 whole entry, looked up, the tested form may be a part): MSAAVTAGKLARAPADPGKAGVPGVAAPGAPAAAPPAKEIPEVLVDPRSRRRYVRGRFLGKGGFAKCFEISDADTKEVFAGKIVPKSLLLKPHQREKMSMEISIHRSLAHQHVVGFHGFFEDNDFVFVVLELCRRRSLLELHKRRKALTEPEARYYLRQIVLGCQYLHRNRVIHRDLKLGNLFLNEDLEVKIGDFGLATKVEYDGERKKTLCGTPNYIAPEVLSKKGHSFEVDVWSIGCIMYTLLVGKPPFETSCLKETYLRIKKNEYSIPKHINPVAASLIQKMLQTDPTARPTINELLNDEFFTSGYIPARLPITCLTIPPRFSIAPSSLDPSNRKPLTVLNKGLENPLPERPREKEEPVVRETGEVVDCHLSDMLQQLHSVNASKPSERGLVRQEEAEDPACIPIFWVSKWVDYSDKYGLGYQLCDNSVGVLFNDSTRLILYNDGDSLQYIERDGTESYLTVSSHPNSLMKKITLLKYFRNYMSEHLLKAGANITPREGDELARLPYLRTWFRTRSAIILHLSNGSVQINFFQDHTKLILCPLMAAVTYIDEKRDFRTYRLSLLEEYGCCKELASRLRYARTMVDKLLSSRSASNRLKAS
VDR inhibitor = Inhibitors of the vitamin D receptor (VDR): qHTS; Vitamin D3 receptor (Homo sapiens), P11473; VDR-SRC2-3 peptide fluorescence polarization, 2 h; Potency, µM, actives largely listed as inhibitors; hit rate 0.93% among 400,000
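Inhibition of the VDR/SRC2-3 peptide interaction is quantified by fluorescence polarization. Compounds (23 nl, pintool) incubate with the reagents for 2 hours at ambient room temperature.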
Large screens that a line does not name were inactive; ! = a repeat was not active. Most compounds without a hit are left out; they make up all but 5.2% or so of the library. The call rests on the fitted dose curve; in most records, active means well fitted curve in the direction sought with a large enough effect; inconclusive means small, poorly fitted or top-dose-only effect, or another doubt; inactive means no such curve, though single readings can be large; an effect the other way counts as inactive or inconclusive.

COCCNC(=O)C(c1ccco1)N(C(=O)Cn1nnc2ccccc21)c1ccccc1C (configuration not stated)	none
COC(=O)[C@@]1(Cc2ccccc2)[C@H]2c3cc(C(=O)N4CCCC4)n(CCc4ccccn4)c3C[C@H]2CN1C(=O)c1ccccc1	none (no result: TrxR1 substrate, TrxR1 inh, IDH1 R132H inh, PLK1 PBD inh, VDR inhibitor)
Cc1occc1C(=O)NCc1ccc2c(c1)OCO2	none
C=CCn1c(N)c(C(=O)NCc2cccnc2)sc1=S	none
Cn1cnc2c(=O)oc3ccc(S(=O)(=O)N4CCN(c5cccc(Cl)c5)CC4)cc3c21	none (no result: Sfp inh, PLK1 PBD inh)
CCOc1ccc(NC(=O)C(=O)c2cc(C)n(-c3cc(C)cc(C)c3)c2C)cc1	none (no result: Sfp inh, PLK1 PBD inh)
CCNC(=S)N(Cc1ccco1)Cc1cc2cc3c(cc2[nH]c1=O)OCCO3	none
O=C(CNC(=O)c1ccc(N2C(=O)c3ccccc3C2=O)cc1)OCC(=O)c1ccccc1	PLK1 PBD inh 24µM
C[C@@]12CCC=C[C@H]1[C@H](c1ccccc1Br)N(Cc1ccccc1)C2=O	VDR inhibitor 50µM!
COc1ccccc1C(=O)CSc1n[nH]c(N)n1	Sfp inh 89µM
CCN(CC)CCNC(=O)c1ccc(NC(=O)c2ccc(Cl)c(S(=O)(=O)N3CCCCCC3)c2)cc1	Sfp inh 50µM
CCCNC(=O)C1(C)CCCN(Cc2ccccc2Cl)C1 (configuration not stated)	none (no result: Sfp inh, TrxR1 substrate, TrxR1 inh, IDH1 R132H inh, VDR inhibitor)
COc1ccc(OC)c(NC(=O)c2c(NC(=O)CCC(=O)O)sc3c2CCCCC3)c1	Sfp inh 50.1µM, VDR inhibitor inconclusive
Cc1ccc(-n2c3nc(=O)[nH]c(=O)c-3cc3cc([N+](=O)[O-])ccc32)cc1	PLK1 PBD inh 17µM, VDR inhibitor inconclusive
O=C(O)/C=C/C(=O)c1ccc(O)cc1	Sfp inh 2.2µM, TrxR1 inh 18µM, VDR inhibitor inconclusive
COc1ccc(SCCN2CCN(CCc3ccccc3)CCC2=O)cc1	VDR inhibitor inconclusive (no result: IDH1 R132H inh, PLK1 PBD inh)
O=C1C(Cl)=C(N2CCCCC2)C(=O)C(Cl)=C1c1cnc(N2CCCCC2)s1	Sfp inh 17.8µM, TrxR1 inh 1.78µM, PLK1 PBD inh 7.52µM, VDR inhibitor inconclusive
Cc1cc(C)cc(NC(=O)CCCN2C(=O)C(c3ccccc3)Oc3cccnc32)c1 (configuration not stated)	PLK1 PBD inh 24µM
C/C=C/C=C\C(=O)Nc1cccc(C2=NOC3(C2)C[C@@H](C(N)=O)N(C(=O)c2cc([N+](=O)[O-])cc([N+](=O)[O-])c2C)C3)c1 (some centres not stated)	Sfp inh 25.1µM, TrxR1 inh 15.8µM, PLK1 PBD inh 33.6µM, VDR inhibitor inconclusive
Cc1sc(NC(=O)CCl)c(C(=O)c2ccccc2)c1C	Sfp inh 22µM, TrxR1 inh inconclusive, PLK1 PBD inh 27µM, VDR inhibitor inconclusive
Cc1cc(NC(=O)CSc2nnc(COc3ccccc3)n2Cc2ccco2)no1	none
CC(Sc1n[nH]c(N)n1)C(=O)Nc1ccc(Cl)cn1 (configuration not stated)	none
Cc1cc(C)cc(N(C(=O)Cn2nnc3ccccc32)C(C(=O)NCc2ccco2)c2ccncc2)c1 (configuration not stated)	Sfp inh 44.7µM
O=C1c2ccccc2-c2onc3ccc(N4CCCC4)c1c23	Sfp inh 40µM, TrxR1 inh inconclusive, PLK1 PBD inh inconclusive, VDR inhibitor inconclusive
C=CCn1c(N)c(C(=O)NC2CCCCC2)sc1=S	Sfp inh 16µM
CCCCn1c(/C=C/c2ccco2)nc2ccccc21	TrxR1 inh 50µM
CC(C)(C)[C@@H](O)C(Cc1ccc(Cl)cc1)n1cncn1 (some centres not stated)	none (no result: TrxR1 substrate, TrxR1 inh, IDH1 R132H inh, PLK1 PBD inh)
CCN(CC)CCCn1c(-c2ccccc2)nc2c(N3CCOCC3)nc(C)nc21	none (no result: TrxR1 substrate, TrxR1 inh, IDH1 R132H inh, PLK1 PBD inh, VDR inhibitor)
COC(=O)[C@@]1(Cc2ccc(F)cc2)[C@H]2c3cc(C(=O)N(C)C)n(Cc4ccc(C)o4)c3C[C@H]2CN1C(=O)c1ccccc1	Sfp inh 15.8µM (no result: TrxR1 substrate, TrxR1 inh, IDH1 R132H inh, VDR inhibitor)
COc1ccc2c(c1OC)C(=O)OC2c1ccc(O)cc1 (configuration not stated)	none (no result: Sfp inh, IDH1 R132H inh, PLK1 PBD inh)
COc1ccc(S(=O)(=O)NCCc2cn3nc(C)c(C)nc3n2)cc1	none
Cc1c(N2C(=O)/C(=C/C3CC=CCC3)SC2=S)c(=O)n(-c2ccccc2)n1C (configuration not stated)	Sfp inh 44.7µM, TrxR1 inh inconclusive, PLK1 PBD inh inconclusive, VDR inhibitor inconclusive
COc1ccc(-c2[nH]ncc2C(=O)NCc2cccc(F)c2)cc1	none (no result: Sfp inh, IDH1 R132H inh, PLK1 PBD inh)
Cc1ccc(C2C(C(=O)c3cc4ccccc4o3)=C(O)C(=O)N2c2cc(C)on2)cc1 (configuration not stated)	PLK1 PBD inh 19µM, VDR inhibitor 79µM
O=C(COC(=O)CNC(=O)c1ccccc1)NCCc1ccccc1	none
Cc1cc(C)cc(NC(=O)C(=O)NC(C)c2ccccc2)c1 (configuration not stated)	none (no result: Sfp inh, PLK1 PBD inh)
O=C(O)Cn1cc(/C=C2/SC(=O)N(CC(=O)N3CCCCCC3)C2=O)c2ccccc21	PLK1 PBD inh 26.7µM, VDR inhibitor inconclusive
Cc1ccc(NC(=O)CCN2C(=O)C3CCCCC3C2=O)cc1[N+](=O)[O-] (configuration not stated)	none (no result: Sfp inh)
Cc1cc(=O)c2c(O)c(O)ccc2o1	Sfp inh 79.4µM
CCOc1cccc(C2C(C(=O)c3ccc(C)o3)=C(O)C(=O)N2Cc2ccncc2)c1 (configuration not stated)	Sfp inh inconclusive
COc1ccc(NC(=O)c2cc(-c3ccco3)nc3ccccc23)cc1S(=O)(=O)N1CCOCC1	Sfp inh 5µM, TrxR1 inh inconclusive, PLK1 PBD inh 21µM, VDR inhibitor 28µM
COc1ccccc1C(=O)NNC(=O)C(=O)Nc1ccc(C)c(Cl)c1	PLK1 PBD inh 30µM
CCOC(=O)c1c(C)[nH]c(N=Nc2ccccc2)c1C	none
CC(C)(C)N=C1NN=C(c2ccc(Cl)cc2)CS1	none
CCOC(=O)c1cc(-c2ccc(/C=C3/C(=O)NC(=O)C(C#N)=C3C)o2)ccc1Cl	Sfp inh 50µM, TrxR1 inh 10µM, PLK1 PBD inh 3.4µM, VDR inhibitor inconclusive
Cc1ccc(CNC(=O)CSc2nc3[nH]ncc3c(=O)[nH]2)cc1	PLK1 PBD inh 26.7µM
